The nature of assay [1]: ATG_CRE_CIS: Attagene CIS-FACTORIAL HepG2 Assay for human cAMP Responsive Element (CRE) binding protein 3 (AID 2282926). The settings on record: HepG2 CRE cis-reporter, Attagene multiplexed mRNA; actives raise or lower the signal. In a few lines:
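Induced reporter mRNA from a CRE cis element, measured in HepG2 among many multiplexed units at 24 h. Detection used RT-PCR plus capillary electrophoresis of fluorescent fragments; DMSO served as negative control.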

In assay [2] the target is CCAAT/enhancer-binding protein beta (Homo sapiens) (UniProt P17676). Description: ATG_C_EBP_CIS: Attagene CIS-FACTORIAL HepG2 Assay for human CCAAT/Enhancer Binding Protein (C/EBP) beta (AID 2282927). The following applies: HepG2 Attagene cis-factorial transcription factor reporter; actives raise or lower the signal. The method, boiled down: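 HepG2 transiently transfected with multiplexed reporter units under cis-regulatory promoters reporting endogenous C/EBPb activity. After 24 h exposure, reporter mRNA assayed by RT-PCR, fluorescent labelling, HpaI digestion and capillary electrophoresis; bidirectional fitting versus DMSO.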

Assay [3] can be described thus: ATG_CMV_CIS: Attagene CIS-FACTORIAL HepG2 Assay for human CMV (Internal Marker) (AID 2282928).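 Also: endpoint acts as a background internal control marker rather than a target.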 The settings on record: HepG2 CMV promoter reporter, transcription factor profiling; actives raise or lower the signal. In a few lines:
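24 h chemical treatment, HepG2 with transient multi-reporter transfection; RNA → oligo(dT) RT → PCR → 6-FAM extension → HpaI digest → CE fluorescence. Bidirectional fit, DMSO negative control.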

Assay [4] in a line: ATG_DR4_LXR_CIS: Attagene CIS-FACTORIAL HepG2 Assay for human Liver X Receptor (LXR), DR4 submotif (AID 2282929). The following applies: HepG2 Attagene DR4 cis-reporter, mRNA transcription; actives raise or lower the signal. In a few lines: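 Endogenous factor activity at a DR4 cis-element is read as reporter mRNA in transiently transfected HepG2 cells. Exposure lasts 24 h; transcripts are amplified, fluorescently labelled and sized by capillary electrophoresis, with DMSO as baseline.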

Assay [5] concerns the target Aryl hydrocarbon receptor (Homo sapiens) (UniProt P35869). In words: ATG_Ahr_CIS: Attagene CIS-FACTORIAL HepG2 Assay for human Aryl Hydrocarbon Receptor (Ahr) (AID 2282930). The following applies: HepG2 AhR cis-factorial reporter transcription; actives raise or lower the signal. The method, boiled down:
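HepG2 cells transiently transfected with cis-element-driven multiplexed reporter units; endogenous AhR activity read as reporter mRNA 24 h after dosing, via RT-PCR, 6-FAM labelling, HpaI digestion and capillary electrophoresis. Bidirectional fit relative to DMSO.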

Assay [6] is described as follows: ATG_AP_1_CIS: Attagene CIS-FACTORIAL HepG2 Assay for human Activator Protein 1 (AP-1) (AID 2282931). The settings on record: HepG2 Attagene cis-factorial AP-1 reporter mRNA; actives raise or lower the signal. In a few lines:
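Fluorescence of labelled PCR fragments separated by capillary electrophoresis gives reporter mRNA levels. HepG2 with transfected cis-regulated reporter units, 24 h exposure; DMSO serves as baseline for bidirectional curve fits.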

A short description of assay [7]: ATG_AP_2_CIS: Attagene CIS-FACTORIAL HepG2 Assay for human Activator Protein 2 (AP-2) (AID 2282932). The following applies: HepG2 AP-2 cis-reporter, Attagene transcription factor profiling; actives raise or lower the signal. In a few lines: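 Read-out: fluorescent reporter mRNA via RT-PCR and capillary electrophoresis, 24 h post-dose in transiently transfected HepG2. Endogenous factors drive cis-promoter reporters; gain or loss of signal fitted bidirectionally against DMSO.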

Assay [8] is described as follows: ATG_BRE_CIS: Attagene CIS-FACTORIAL HepG2 Assay for human Bone Morphogenetic Protein (BMP) Response Element (BRE) (AID 2282933). The following applies: HepG2 BMP response element reporter, Attagene transcription factor profiling; actives raise or lower the signal. In a few lines:
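Gain- or loss-of-signal was derived by bidirectional fitting against DMSO controls. The signal came from reporter mRNA, measured by RT-PCR and capillary electrophoresis, in HepG2 cells transiently carrying multiple reporter units and dosed for 24 h.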

In assay [9] the target is Retinoic acid receptor alpha (Homo sapiens) (UniProt P10276). Description: ATG_DR5_RAR_CIS: Attagene CIS-FACTORIAL HepG2 Assay for human Retinoic Acid Receptor Alpha (RARE), DR5 submotif (AID 2282934). The following applies: HepG2 Attagene cis-factorial RARE DR5 reporter, mRNA; actives raise or lower the signal. The method, boiled down: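 HepG2 cells transiently transfected with multiplexed reporter units; DR5 cis-element drives reporter through endogenous transcription factors. After 24 h dosing, reporter mRNA quantified by RT-PCR, fluorescent labeling, HpaI digestion and capillary electrophoresis; bidirectional fitting versus DMSO.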

A short description of assay [10]: ATG_E_Box_CIS: Attagene CIS-FACTORIAL HepG2 Assay for human Enhancer Box (E-box) (AID 2282936). The settings on record: HepG2 E-box cis-reporter transcription, actives raise or lower the signal. The method, boiled down:
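Transiently transfected HepG2, endogenous TF-driven reporters, 24 h dosing. Readout: RT-PCR plus capillary electrophoresis of fluorescent reporter fragments. Gain or loss of signal fitted bidirectionally against DMSO baseline.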

Assay [11] is described as follows: ATG_M_61_CIS: Attagene CIS-FACTORIAL HepG2 Assay for M61 Transcription Factor (Internal Marker) (AID 2282937). The following applies: HepG2 Attagene CIS-FACTORIAL M61 internal marker reporter; actives raise or lower the signal. In a few lines:
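This endpoint serves as an internal background control within a multiplexed HepG2 cis-reporter panel. Cells are exposed for 24 h; reporter mRNA is amplified, fluorescently labelled and sized by capillary electrophoresis, with DMSO as negative control.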

A short description of assay [12]: ATG_EGR_CIS: Attagene CIS-FACTORIAL HepG2 Assay for human Early Growth Response 1 (EGR1) (AID 2282938). The settings on record: HepG2 Attagene CIS-FACTORIAL EGR reporter mRNA; actives raise or lower the signal. The method, boiled down: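 HepG2, transient MRTU transfection (cis promoters), 24 h compound. RNA → RT (oligo-dT) → PCR → 6-FAM labelling → HpaI cut → CE fluorescence. Bidirectional fit, DMSO baseline.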

Assay [13] in a line: ATG_M_19_CIS: Attagene CIS-FACTORIAL HepG2 Assay for M19 Transcription Factor (Internal Marker) (AID 2282939). The settings on record: HepG2 Attagene CIS-FACTORIAL M19 internal marker reporter; actives raise or lower the signal. In a few lines:
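Following a 24 h exposure, RNA from transfected HepG2 cells was reverse-transcribed, PCR-amplified with reporter-specific primers, end-labelled with 6-FAM and HpaI-digested before capillary separation. Values represent gain or loss versus DMSO.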

Assay [14] in a line: ATG_ERE_CIS: Attagene CIS-FACTORIAL HepG2 Assay for Estrogen Response Element (ERE) (AID 2282940). The settings on record: HepG2 ERE cis-reporter, Attagene RNA transcript; actives raise or lower the signal. The method, boiled down: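 HepG2, transient cis-reporter units, 24 h exposure. RNA isolated, oligo(dT) RT, reporter-specific PCR, FAM extension, HpaI cut, CE detection. Gain/loss-of-signal vs DMSO.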

A short description of assay [15]: ATG_Ets_CIS: Attagene CIS-FACTORIAL HepG2 Assay for human Erythroblast Transformation Specific (ETS) (AID 2282941). The following applies: HepG2 ETS cis-reporter transcription, actives raise or lower the signal. The method, boiled down: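 Cis-regulated reporter mRNA induction in HepG2 (transient transfection), 24 h exposure, RT-PCR plus capillary electrophoresis detection; DMSO serves as negative control and baseline.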

Assay [16] addresses Hepatocyte nuclear factor 3-beta (Homo sapiens) (UniProt Q9Y261). In words: ATG_FoxA2_CIS: Attagene CIS-FACTORIAL HepG2 Assay for human Forkhead box A2 (FOXA2) (AID 2282942). The following applies: HepG2 cis-reporter transcription factor activity, 24 h; actives raise or lower the signal. The method, boiled down: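 Cells: HepG2, transient multiplex reporter transfection. Exposure 24 h. Detection: reporter-specific RT-PCR, fluorescent labelling, restriction digest, capillary electrophoresis. Analysis: bidirectional curve fit, DMSO as negative control.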

Assay [17] in a line: ATG_FoxO_CIS: Attagene CIS-FACTORIAL HepG2 Assay for human Forkhead box O (FoxO) (AID 2282943). The settings on record: HepG2 Attagene cis-reporter, FoxO element, mRNA; actives raise or lower the signal. The method, boiled down:
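HepG2 cells transiently transfected with cis-element-driven reporter units report endogenous FoxO activity. After 24 h chemical exposure, reporter mRNA quantified by RT-PCR, fluorescent labeling, HpaI digestion and capillary electrophoresis; bidirectional fit versus DMSO.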

The nature of assay [18]: ATG_GLI_CIS: Attagene CIS-FACTORIAL HepG2 Assay for human Zinc Finger Protein GLI1 (AID 2282945). The following applies: HepG2, Attagene cis-factorial reporter mRNA, GLI element; actives raise or lower the signal. In a few lines:
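Transiently transfected HepG2 cells report endogenous transcription factor activity via cis-element-driven reporter units. After 24 h compound exposure, reporter mRNA was measured by RT-PCR with capillary electrophoresis; bidirectional fitting against DMSO baseline.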

In assay [19] the target is Transcription factor E2F1 (Homo sapiens) (UniProt Q01094). Description: ATG_E2F_CIS: Attagene CIS-FACTORIAL HepG2 Assay for human E2F Transcription Factor 1 (AID 2282935). The settings on record: HepG2 Attagene cis-reporter, E2F reporter RNA transcripts; actives raise or lower the signal. The method, boiled down:
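Transient MRTU transfection of HepG2; 24 h compound exposure; RNA → oligo(dT) RT → PCR → FAM label → HpaI cut → CE fluorescence. Gain/loss of signal fit against DMSO.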

Values joined by “and” are separate entries in the source; they are usually repeats but may differ in a detail not shown here. Equal values may be shown once. A structure can be active in one record and inactive in another. Active and inactive are the calls of the source. The calls were made as follows: active = hit-call score of the fitted dose curve at least 0.9, where 1 is the maximum; inactive = score below 0.9.

Aryl hydrocarbon receptor (Homo sapiens), sequence (P35869 whole entry, looked up): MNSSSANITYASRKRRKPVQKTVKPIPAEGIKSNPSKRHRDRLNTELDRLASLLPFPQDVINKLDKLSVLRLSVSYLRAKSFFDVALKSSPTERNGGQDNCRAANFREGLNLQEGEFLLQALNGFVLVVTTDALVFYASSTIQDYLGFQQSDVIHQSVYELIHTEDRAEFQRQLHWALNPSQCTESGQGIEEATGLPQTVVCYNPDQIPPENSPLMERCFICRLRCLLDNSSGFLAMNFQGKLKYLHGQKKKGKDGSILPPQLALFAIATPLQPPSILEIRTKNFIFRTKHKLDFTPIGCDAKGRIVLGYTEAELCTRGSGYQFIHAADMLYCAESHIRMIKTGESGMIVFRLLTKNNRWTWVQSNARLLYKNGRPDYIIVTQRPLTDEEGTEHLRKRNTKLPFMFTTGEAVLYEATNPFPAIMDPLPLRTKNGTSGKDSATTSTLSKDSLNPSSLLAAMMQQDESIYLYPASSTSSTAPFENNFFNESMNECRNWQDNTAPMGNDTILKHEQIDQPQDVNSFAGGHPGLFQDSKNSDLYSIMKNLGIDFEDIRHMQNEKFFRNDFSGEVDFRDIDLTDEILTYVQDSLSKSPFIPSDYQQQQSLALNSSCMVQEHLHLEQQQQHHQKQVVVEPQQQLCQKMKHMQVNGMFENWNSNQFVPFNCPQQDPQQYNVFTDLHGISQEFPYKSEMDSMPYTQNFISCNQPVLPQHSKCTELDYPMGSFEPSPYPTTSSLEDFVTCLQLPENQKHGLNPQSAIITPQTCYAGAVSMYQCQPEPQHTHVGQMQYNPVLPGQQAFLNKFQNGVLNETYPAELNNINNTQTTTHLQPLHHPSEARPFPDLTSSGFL
CCAAT/enhancer-binding protein beta (Homo sapiens), sequence (P17676 whole entry, looked up): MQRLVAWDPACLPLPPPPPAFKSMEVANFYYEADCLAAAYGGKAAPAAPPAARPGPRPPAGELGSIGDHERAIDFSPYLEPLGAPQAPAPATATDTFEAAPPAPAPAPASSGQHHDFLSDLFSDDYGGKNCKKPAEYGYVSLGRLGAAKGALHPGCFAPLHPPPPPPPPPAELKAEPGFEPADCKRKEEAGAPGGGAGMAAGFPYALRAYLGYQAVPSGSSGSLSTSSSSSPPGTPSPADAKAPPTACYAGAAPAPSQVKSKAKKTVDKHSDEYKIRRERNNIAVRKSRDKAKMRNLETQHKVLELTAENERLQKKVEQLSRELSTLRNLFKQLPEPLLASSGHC
Hepatocyte nuclear factor 3-beta (Homo sapiens), sequence (Q9Y261 whole entry, looked up): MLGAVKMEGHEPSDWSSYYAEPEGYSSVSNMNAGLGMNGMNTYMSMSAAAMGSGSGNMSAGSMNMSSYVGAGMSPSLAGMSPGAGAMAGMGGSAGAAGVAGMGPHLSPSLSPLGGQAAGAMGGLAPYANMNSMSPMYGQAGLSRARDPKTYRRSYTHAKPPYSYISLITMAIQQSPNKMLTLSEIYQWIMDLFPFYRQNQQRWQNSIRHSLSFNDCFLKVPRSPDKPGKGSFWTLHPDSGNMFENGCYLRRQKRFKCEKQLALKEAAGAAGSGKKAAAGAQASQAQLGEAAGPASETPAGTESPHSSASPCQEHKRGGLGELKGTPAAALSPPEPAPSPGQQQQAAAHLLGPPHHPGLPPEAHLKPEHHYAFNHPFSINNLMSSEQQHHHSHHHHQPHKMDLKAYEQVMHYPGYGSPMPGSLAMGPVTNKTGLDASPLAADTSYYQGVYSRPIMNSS
Retinoic acid receptor alpha (Homo sapiens), sequence (P10276 whole entry, looked up): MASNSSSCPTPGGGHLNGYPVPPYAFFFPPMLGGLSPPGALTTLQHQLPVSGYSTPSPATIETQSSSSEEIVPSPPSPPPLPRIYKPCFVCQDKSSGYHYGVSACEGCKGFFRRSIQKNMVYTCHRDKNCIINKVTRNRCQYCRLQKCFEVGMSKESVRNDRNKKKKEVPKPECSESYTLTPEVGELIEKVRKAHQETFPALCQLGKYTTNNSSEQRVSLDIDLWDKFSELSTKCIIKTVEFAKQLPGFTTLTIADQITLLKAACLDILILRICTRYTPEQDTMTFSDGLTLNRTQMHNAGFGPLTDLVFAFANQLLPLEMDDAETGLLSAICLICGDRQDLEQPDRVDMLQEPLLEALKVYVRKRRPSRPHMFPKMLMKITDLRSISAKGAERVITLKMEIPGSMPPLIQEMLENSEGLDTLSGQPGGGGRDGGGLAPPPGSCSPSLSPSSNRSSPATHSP
Transcription factor E2F1 (Homo sapiens), sequence (Q01094 whole entry, looked up): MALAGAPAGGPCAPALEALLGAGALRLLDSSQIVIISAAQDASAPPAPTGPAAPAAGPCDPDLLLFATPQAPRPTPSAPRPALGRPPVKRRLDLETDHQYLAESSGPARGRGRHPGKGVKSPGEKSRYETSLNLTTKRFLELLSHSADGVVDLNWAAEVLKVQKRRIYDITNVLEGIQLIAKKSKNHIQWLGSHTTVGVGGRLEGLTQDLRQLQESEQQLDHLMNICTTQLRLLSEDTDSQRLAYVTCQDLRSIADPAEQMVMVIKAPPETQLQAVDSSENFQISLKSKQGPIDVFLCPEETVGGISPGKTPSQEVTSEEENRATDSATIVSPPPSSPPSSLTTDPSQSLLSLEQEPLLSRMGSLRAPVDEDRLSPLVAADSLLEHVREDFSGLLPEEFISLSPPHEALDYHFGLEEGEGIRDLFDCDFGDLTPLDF

Turning to `FC(F)C(F)(F)COCC1CO1` (stereo unspecified), the compound was called inactive in assay [1], in assay [2], in assay [3], in [4], in assay [5] and in assay [6]. In addition, the compound was classed as inactive in [7], in assay [8], in assay [9], in [10], in assay [11] and in assay [12]. Also, the call in [13], in [14], in assay [15], in [16], in [17] and in assay [18] was inactive. Also, the concentration at half-maximal activity (AC50) in assay [14] was 118 µM (active).

As to `OC(O)(C(F)C(O)(O)C(F)(F)F)C(F)(F)F`, the compound was called inactive in assay [1], in [5], in assay [6], in assay [8], in assay [9] and in [19]. For the same compound, the outcome in assay [10], in assay [11], in assay [12], in assay [13], in assay [14] and in assay [15] was inactive. Also, the outcome in assay [16], in assay [17] and in assay [18] was inactive. The half-maximal activity concentration (AC50) in assay [2] is 78.9 µM (active) and 82.9 µM (active); in [3], 9 µM (active) and 6.13 µM (active); in assay [4] it was 37.9 µM (active) and 4.59 µM (active); in assay [7] it was 71 µM (active) and 18.9 µM (active); in [8], 6.79 µM (active); in assay [14], 150 µM (active).

For `OCc1c[nH]c2ccccc12`, the result in [1], in [2], in [3], in [4], in [7] and in assay [8] was inactive. Moreover, the compound was classed as inactive in [9], in [10], in assay [11], in [12], in [13] and in assay [15]. Also, the compound was classed as inactive in [16], in [17] and in [18]. In addition, the half-maximal activity concentration (AC50) in assay [3] was 25.1 µM (active); in assay [4], 69 µM (active) and 62.6 µM (active) and 49.8 µM (active); in assay [6], 47.2 µM (active) [middle of 5 runs]; in assay [8], 48.6 µM (active) and 85.4 µM (active) and 50.3 µM (active); in assay [14] it was 8.17 µM (active) [middle of 5 runs]; in assay [16], 1.72 µM (active) and 512 nM (active) and 1.85 µM (active).

One may read the AC50 as the midpoint of the concentration-response curve, whichever way the signal moves.

Source of the values: PubChem BioAssay (EPA / NIEHS).
